Among the test systems are SR leukemia; RPMI-8226 leukemia; OVCAR-5 ovarian; OVCAR-4 ovarian; SK-OV-3 ovarian; IGROV1 ovarian; OVCAR-3 ovarian; HS 578T breast; T-47D breast; BT-549 breast; MDA-MB-435 melanoma; SW-620 colon; MCF7 breast; HCT-116 colon; HCC-2998 colon; KM12 colon; NCI/ADR-RES ovarian; OVCAR-8 ovarian.
Assay in all cases: NCI-60 one-dose screen, 48 h (100 = growth as untreated, 0 = no growth, -100 = all killed)
What all share (conditions): 10 µM unless noted

The values below come from PubChem BioAssay (NCI).

Molecules are shown by their SMILES. Compounds without any hit were thinned out: in the full panel of roughly 83,000, 20% have a hit.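 Each cell line was grown in a 96-well plate and treated with one concentration of compound for 48 hours. Values below 10 were considered active.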 A number with no mark means an inactive call. The source made the active and inactive calls.

In the case of `CCCCOc1ccc(/C=N/NC(N)=S)cc1`, the growth was 84.7% in the assay on SR leukemia; 49.1% in the assay on RPMI-8226 leukemia; 93.1% in the assay with OVCAR-5 ovarian; 41.3% in the assay on OVCAR-4 ovarian; 92.1% in the assay on SK-OV-3 ovarian; 52.3% in the assay on IGROV1 ovarian. For the same molecule, the growth with OVCAR-3 ovarian was 63.2%; in the assay with HS 578T breast, 89.8%; in the assay on T-47D breast it was 23.8%; in the assay with BT-549 breast it was 73.6%; with MDA-MB-435 melanoma it was 85.5%; in the assay with SW-620 colon, 73.3%. The growth in the assay on MCF7 breast was 61.7%; in the assay on HCT-116 colon, 67.8%; with HCC-2998 colon, 79.7%; with KM12 colon, 69.2%.

Take `CCc1ccc(Oc2c(-c3ccc(OCc4ccc(Cl)cc4)cc3O)nn(C)c2C(F)(F)F)cc1`: the growth with SR leukemia is -26.4% (active); with RPMI-8226 leukemia it was -16.8% (active); in the assay with OVCAR-5 ovarian, 13.2%; with OVCAR-4 ovarian, 12.5%; in the assay with SK-OV-3 ovarian, -6.92% (active); in the assay on IGROV1 ovarian it was 24.3%. Moreover, the growth is -20.9% (active) with OVCAR-3 ovarian; 7.74% (active) in the assay on HS 578T breast; -3.62% (active) in the assay on NCI/ADR-RES ovarian; -8.15% (active) in the assay on T-47D breast; -12% (active) in the assay with BT-549 breast; 1.36% (active) in the assay on MDA-MB-435 melanoma. In addition, the growth in the assay with SW-620 colon was 7.28% (active); with MCF7 breast, 6.53% (active); in the assay with HCT-116 colon, -62.4% (active); in the assay with HCC-2998 colon, 12.8%; in the assay with KM12 colon it was -5.25% (active).

`O=C(COc1ccc(/C=C2\Cc3ccc(Cl)cc3C2=O)cc1)Nc1nc2ccccc2s1`: the growth is 75.5% in the assay on SR leukemia; 93.1% with RPMI-8226 leukemia; 108% in the assay with OVCAR-5 ovarian; 109% with OVCAR-4 ovarian; 104% with SK-OV-3 ovarian; -61.5% (active) in the assay with IGROV1 ovarian. Also, the growth is 104% in the assay with OVCAR-3 ovarian; 91% in the assay on HS 578T breast; 101% in the assay on T-47D breast; 124% in the assay with BT-549 breast; 113% in the assay with MDA-MB-435 melanoma; 112% with SW-620 colon. Further, the growth was 103% with MCF7 breast, 102% in the assay on HCT-116 colon, 115% with HCC-2998 colon and 117% in the assay on KM12 colon.

Consider `COc1ccc(-c2[nH]c3ccc(OC)cc3c2/C=C(\C#N)S(=O)(=O)c2ccccc2)cc1`, for which the growth with SR leukemia was 28.1%; in the assay on OVCAR-8 ovarian, 42.2%; in the assay with OVCAR-5 ovarian, 63.3%; in the assay with OVCAR-4 ovarian, -20.8% (active); with SK-OV-3 ovarian it was 31.9%; with IGROV1 ovarian it was 48.6%. For the same molecule, the growth in the assay on OVCAR-3 ovarian is -1.23% (active); in the assay with HS 578T breast, 13.4%; in the assay on NCI/ADR-RES ovarian, 14.3%; with T-47D breast it was 34.4%; with BT-549 breast, 46.6%; in the assay on MDA-MB-435 melanoma, 1.86% (active). Besides, the growth in the assay with SW-620 colon was 32.8%; in the assay on MCF7 breast it was 7.23% (active); with HCT-116 colon, 19.4%; with HCC-2998 colon, -19.7% (active); with KM12 colon, 10.8%.

Turning to `CNC(C)[C@H]1CCC2C3CCC4C[C@@H](N(C)C(=O)c5ccccc5)CC[C@]4(C)C3CC[C@@]21C` (stereo partly drawn), the growth is 34.5% with SR leukemia; 47.5% in the assay with OVCAR-8 ovarian; 81.6% in the assay with OVCAR-5 ovarian; -5.3% (active) in the assay with OVCAR-4 ovarian; 67% with SK-OV-3 ovarian; 22.8% in the assay on IGROV1 ovarian. In addition, the growth is 9.46% (active) in the assay on OVCAR-3 ovarian; 38.7% with HS 578T breast; 42.4% in the assay on NCI/ADR-RES ovarian; 0.208% (active) with T-47D breast; 31% with BT-549 breast; -25.6% (active) in the assay on MDA-MB-435 melanoma. Also, the growth was -21.7% (active) with SW-620 colon; 5.05% (active) with MCF7 breast; -1.52% (active) in the assay with HCT-116 colon; 18.4% in the assay on HCC-2998 colon; 15.4% with KM12 colon.

Turning to `CN1C(=C2C(=O)OC(C)(C)OC2=O)CCC1C(=O)NCc1ccc(Cl)cc1Cl` (stereo not drawn), the growth in the assay on SR leukemia is 94.7%; in the assay with RPMI-8226 leukemia it was 82.9%; in the assay with OVCAR-5 ovarian, 94.9%; with OVCAR-4 ovarian, 98.2%; in the assay with SK-OV-3 ovarian, 85.8%; in the assay on IGROV1 ovarian, 99.8%. Besides, the growth is 101% in the assay on OVCAR-3 ovarian; 97.5% in the assay on HS 578T breast; 97.4% in the assay on T-47D breast; 107% with BT-549 breast; 109% in the assay on MDA-MB-435 melanoma; 104% with SW-620 colon. Moreover, the growth was 98.3% in the assay on MCF7 breast, 88.3% in the assay with HCT-116 colon, 96.5% in the assay with HCC-2998 colon and 98.5% in the assay on KM12 colon.

Take `Cc1ccc(S(=O)(=O)N/N=C/C2(c3ccccc3)CC2)cc1`: the growth in the assay on SR leukemia is 101%; in the assay with RPMI-8226 leukemia, 96.9%; in the assay on OVCAR-5 ovarian it was 109%; in the assay with OVCAR-4 ovarian it was 98.8%; with SK-OV-3 ovarian, 110%; in the assay with IGROV1 ovarian, 116%. For the same molecule, the growth is 111% with OVCAR-3 ovarian; 102% in the assay with HS 578T breast; 101% in the assay with T-47D breast; 102% with BT-549 breast; 104% with MDA-MB-435 melanoma; 97.1% in the assay with SW-620 colon. Besides, the growth is 88.6% in the assay with MCF7 breast, 98.7% with HCT-116 colon, 111% in the assay on HCC-2998 colon and 107% in the assay with KM12 colon.

Regarding `Cc1nn(-c2ccccc2)c2c1N=c1s/c(=C\c3ccc(C(F)(F)F)cc3)c(=O)n1CN2`, the growth in the assay on SR leukemia is 97.9%; in the assay with RPMI-8226 leukemia, 16.2%; in the assay with OVCAR-5 ovarian, 93.4%; with OVCAR-4 ovarian, 51.2%; in the assay with SK-OV-3 ovarian, 91.5%; in the assay on OVCAR-3 ovarian, 138%. The growth was 96.9% in the assay with HS 578T breast; 40.4% in the assay with NCI/ADR-RES ovarian; 54% in the assay on T-47D breast; 72.2% with BT-549 breast; 61.4% in the assay with MDA-MB-435 melanoma; 75.7% in the assay with SW-620 colon. Besides, the growth in the assay on MCF7 breast was 56.9%; in the assay with HCT-116 colon, 27.8%; in the assay with HCC-2998 colon, 74.2%; with KM12 colon, 97.2%.

Turning to `Nc1ccccc1-c1cc2c(c3c1[nH]c1ccccc13)CCCCC2`, the growth is 94.2% in the assay with SR leukemia; 99.3% in the assay on RPMI-8226 leukemia; 108% with OVCAR-5 ovarian; 105% in the assay on OVCAR-4 ovarian; 115% with SK-OV-3 ovarian; 97% in the assay on IGROV1 ovarian. Besides, the growth with OVCAR-3 ovarian was 102%; in the assay on HS 578T breast, 95.2%; in the assay on NCI/ADR-RES ovarian it was 94.8%; in the assay with T-47D breast, 86.8%; with BT-549 breast, 108%; with MDA-MB-435 melanoma it was 112%. Also, the growth with SW-620 colon was 96.2%; with MCF7 breast, 76%; in the assay on HCT-116 colon, 76.3%; with HCC-2998 colon, 106%; with KM12 colon it was 88.9%.
